Sampled rows, rich in hits. Any-hit rate of the full collection: about 4.1%.
hcDAF-12 act: activates DAF-12 receptor from parasite H. contortus; HEK293 hcDAF-12 lit1-tk-luc reporter, luminescence; 0% DMSO, 100% Δ7-dafachronic acid; hit rate 1.4% among 370,000; activation, % at 6.8 µM; AID 652067;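 active = activation above the mean of all tested compounds plus 3 SD, cut at about 5.5% in these data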;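 note: 100% = response to 3 µM Δ7-dafachronic acid high control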
DAX1 inh-1: blocks DAX1 repression of SF-1 activated StAR promoter | HEK293T StAR-luciferase reporter, SF-1/DAX-1 repression relief | inhibition, % at 6.8 µM | hit rate 1.1% among 370,000 | AID 652010;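 active = inhibition above the mean over all tested compounds plus 3 SD, cut at about 3.6% in these data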;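 note: 0% = DAX-1 cells with DMSO and 100% = cells lacking DAX-1 with DMSO; higher inhibition means more luminescence from relief of DAX-1 repression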
DAX1 inh-2: inhibitors of human orphan nuclear receptor DAX1 (NR0B1); HEK293 Gal4-DAX1 luciferase reporter, luminescence; AID 504766; hit rate 0.99% among 340,000; inhibition, % at 6.75 µM;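 active = inhibition above the mean over all tested compounds plus 3 SD, cut at about 4.2% in these data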;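 note: 0% = DAX1-transfected cells with DMSO and 100% = empty-vector control cells with DMSO; inhibition shows as a rise in luminescence from relieved DAX1 repression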
Target sequence (P51843 207-470 limits assumed): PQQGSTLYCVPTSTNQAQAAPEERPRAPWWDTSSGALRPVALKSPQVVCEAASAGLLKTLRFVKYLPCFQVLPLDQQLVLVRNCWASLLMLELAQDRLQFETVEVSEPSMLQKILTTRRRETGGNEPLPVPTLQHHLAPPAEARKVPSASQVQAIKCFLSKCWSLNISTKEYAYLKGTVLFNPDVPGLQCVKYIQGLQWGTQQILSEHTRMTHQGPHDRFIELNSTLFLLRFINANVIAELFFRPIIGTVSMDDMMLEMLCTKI
hgDAF-12 ag: hgDAF-12 agonism, primary luciferase screen. activation, % at 6.8 µM. hit rate 1.8% among 370,000. HEK293 GAL4-hgDAF12 UAS-luciferase reporter, agonist luminescence; normalized to butyrate control;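 active = activation above a cutoff set at the mean of all screened compounds plus 3 SD, cut at about 10% in these data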;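 note: 0% = DMSO wells and 100% = sodium butyrate wells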
ssDAF12 agonist: activates DAF-12 receptor from parasite S. stercoralis; hit rate 1% among 370,000; activation, % at 6.8 µM; HEK293 ssDAF-12/GRIP1 lit1-tk-luc reporter, luminescence; % of 3 µM dafachronic acid response; AID 652126;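 active = activation above the mean over all tested compounds plus 3 SD, cut at about 0.9% in these data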;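 note: 0% = DMSO-only wells and 100% = 3 µM delta7-dafachronic acid wells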
Numbers without * were called inactive; · = no result shown.

SMILES | hcDAF-12 act | DAX1 inh-1 | DAX1 inh-2 | hgDAF-12 ag | ssDAF12 agonist
Cc1noc(C)c1NC(=O)N(C)C[C@H]1OCCCC[C@@H](C)Oc2ccc(NC(=O)Nc3ccc(F)cc3)cc2C(=O)N([C@@H](C)CO)C[C@H]1C | -0.8 | 0.5 | 5.1* | -0.6 | -1.8
CC(C)C(NC(=O)[C@H](Cc1ccccc1)NC(=O)OCc1ccccc1)P(=O)(O)OC(Cc1ccccc1)C(=O)O (stereo partly specified) | -0.1 | · | · | 0.8 | -0.8
COc1ccc(C(C(=O)NC(C)(C)C)n2c(=O)c(-c3ccco3)nc3ccccc32)cc1 (stereo unspecified) | 0.6 | -1.3 | · | 2.3 | 1.5*
CCCCCCCCNS(=O)(=O)CC1NCc2cc(F)ccc21 (stereo unspecified) | 0.9 | 0.5 | · | 2.6 | -0.9
COc1ccc(-c2ccc(C(=O)NCc3ccc(N4CCN(C)CC4)cc3)c3occc23)c(C)c1 | -0.6 | -0.5 | · | -0.3 | -1.5
Cc1ccc(-c2cc(-c3nnc4sc(COc5ccccc5)nn34)[nH]n2)cc1 | -2.9 | 0.0 | · | 0.5 | -1.1
CCN(CC)c1cc(-c2ccccc2)ncn1 | -0.9 | -0.3 | 0.0 | -1.4 | -1.1
O=c1oc2ccccc2cc1NCc1ccccc1O | 2.1 | 1.3 | 4.2* | 9.1 | 0.2
CC(=O)Oc1ccc(CN2C(=O)C(CCc3ccccc3)ON=C2c2cnccn2)cc1 (stereo unspecified) | -0.1 | 1.4 | · | 2.0 | -0.6
N/C(=N\OC(=O)c1cc([N+](=O)[O-])ccc1Cl)c1ccccn1 | -1.0 | -0.6 | 4.0 | -1.2 | -1.3
CCN1C(=O)Nc2cccc3cccc1c23 | 1.0 | -0.5 | 4.8* | -1.9 | -0.5
Cc1nc(Nc2ccc(F)cc2)nc(Nc2ccc(F)cc2)c1[N+](=O)[O-] | -1.3 | 1.4 | 4.7* | 1.2 | -0.9
O=C(N/N=C/c1cccs1)c1n[nH]c2c1CCCC2 | 5.9* | 0.0 | -5.8 | 8.9 | -0.4
O=C(NC1CCCC1)c1ccc2nc[nH]c2c1 | -0.8 | 0.1 | 1.6 | -1.6 | -0.7
CC(=O)Nc1ccc(-c2ccnc3c2CC(C)(C(=O)Nc2cccc(OC(F)(F)F)c2)O3)cc1 (stereo unspecified) | -1.0 | -1.4 | · | -1.2 | -1.3
O=[N+]([O-])c1ccc2nc(N3CCCC3)sc2c1 | 3.1 | 0.4 | 1.5 | 7.4 | -0.1
O=C(Nc1cccc2ccccc12)ON=C1CCCCC1 | 2.3 | -0.3 | · | -1.3 | 1.0*
C/C(=N\Nc1nc2ccccc2[nH]1)c1ccc(N2CCOCC2)cc1 | 3.4 | 3.9* | 0.1 | 7.5 | 0.0
COC(=O)[C@]12C[C@H](CC(=O)NCc3cccs3)C(=O)N(CCc3ccc(OC)c(OC)c3)C1=C[C@H](C1CCCC1)O[C@@H]2C | -3.5 | -0.8 | · | -0.4 | -1.3
COc1ccc(-c2nc(-c3ccc(Br)o3)no2)cc1OC | 3.9 | 0.9 | 0.9 | 5.4 | -0.7
O/N=C/CCn1c(=S)sc2ccccc21 | 1.1 | 0.6 | 0.7 | 0.8 | -1.0
CC1CCC(NC(=O)c2ccc(S(C)(=O)=O)cc2)CC1 (stereo unspecified) | -0.5 | 0.8 | 0.3 | 2.8 | 6.4*
Cc1ccc(-n2c(SCC(=O)N/N=C/C=C\c3ccco3)nnc2-c2ccccc2)cc1 | -2.3 | -0.7 | · | -0.9 | -1.5
CN(Cc1ccccc1)C(=O)OCc1cn(Cc2ccccc2C(F)(F)F)nn1 | 2.2 | -0.8 | · | -1.3 | -0.4
C#CCN1CC(COCCCC)Oc2cccc(Oc3ccc(C(C)(C)C)c(C)c3)c2S1(=O)=O (stereo unspecified) | -1.7 | 0.4 | · | -0.5 | -0.6
SMILES | hcDAF-12 act | DAX1 inh-1 | DAX1 inh-2 | hgDAF-12 ag | ssDAF12 agonist
CCc1ccc(OCC(=O)N(C)C)c(Br)c1 | -1.9 | 0.5 | 5.5* | 0.6 | -0.8
COc1ccc(C(C#N)=Cc2ccc(NC(C)=O)cc2)cc1 | -0.3 | 3.7* | 1.4 | 6.3 | -1.1
CCC[C@@H](/C=C/C(=O)OC(C)(C)C)Sc1ccccc1OC | 0.4 | -0.4 | · | -1.8 | -0.4
CC(C)(C)c1ccc(C(=O)NC(=S)N2CCCCCC2)cc1 | -1.3 | -1.1 | -0.1 | 1.4 | -1.1
COCCNC(=O)COC(=O)C1=Cc2ccccc2OC1 | -0.1 | -0.2 | 4.7* | -1.5 | -0.4
COC(=O)[C@]12C[C@H](CC(=O)NCc3cccs3)C(=O)N(CCc3ccc(OC)c(OC)c3)C1=C[C@H](COCc1ccccc1)O[C@@H]2C | -2.8 | -0.1 | · | -3.1 | -1.6
O=C1CCN(CCCN2CCC(=O)NC2=S)C(=S)N1 | -0.8 | 0.0 | 0.4 | 2.9 | -1.2
NS(=O)(=O)c1ccc(NC(=O)c2cccc3cc4ccccc4nc23)cc1 | -2.6 | -2.9 | -1.2 | 1.1 | 0.9*
CCOc1ccc(-c2nc(CSc3nnc(N)s3)cs2)cc1 | 3.0 | 0.7 | 1.3 | 12.4* | -0.3

Screening results (PubChem BioAssay)
